Screens: PubChem BioAssay, National Center for Advancing Translational Sciences (NCATS)
TDP1 cell noCPT: qHTS for Inhibitors of human tyrosyl-DNA phosphodiesterase 1 (TDP1): qHTS in cells in absence of CPT; actives 15% (n = 420,000); Potency, µM (top dose mostly 46.2 µM), for inactives: top-dose activity change, negative = growth inhibition, most hits filed as inhibitors; DT40 Tdp1-/- hTDP1 cells, no CPT, ATP luminescence, 48 h; note: potency is the fitted concentration of half-maximal effect; % is set by controls: 0 for no effect and ±100 for the full control effect; nearly all actives have a fitted effect of over 55% in size
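Chicken DT40 Tdp1-/- cells stably complemented with human TDP1 were seeded at 400 cells/well with DMSO in place of 20 nM camptothecin. After compound pinning, cells grew at least 48 hr at 37 °C; viability read by CellTiter-Glo luminescence.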
HepG2 tox: qHTS for Inhibitors of TGF-b: Cytotox Counterscreen; HepG2 CAGA-GFP viability, ATP luminescence, 18 h; AID 588856, 2011; actives 0.76% (n = 410,000); Potency, µM (doses to about 46.1 µM), for inactives: at the highest dose activity change, negative = cytotoxicity, usual class: cytotoxic; note: potency is the fitted concentration of half-maximal effect
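CellTiter-Glo luminescence gave cytotoxicity after 18 hours at 37 degrees C. The cells were HepG2 CAGA-GFP in 1% FBS DMEM, stimulated with 500 pg/mL TGF-beta after compound addition. %Activity was normalised to no-cell wells (complete cell-killing) and DMSO (no toxicity), and curves were fitted and classified.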
TGFb SMAD3 inh: qHTS for Inhibitors of TGF-b. HepG2 CAGA-GFP TGF-b/SMAD3 reporter, GFP fluorescence, 18 h; TGF-beta stimulated, 500 pg/mL final. Potency, µM (highest dose often 46.1 µM), without a hit: top-dose activity, negative = inhibition, usual class: inhibitors. actives 1.2% (n = 410,000). AID 588855, 2011; note: potency is the fitted concentration of half-maximal effect; % is set by controls: 0 for no effect and ±100 for the full control effect; nearly all actives have a fitted effect of over 65% in size
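Using HEPG2 CAGA-GFP reporter cells at 1000 cells/well, we pinned test compounds, stimulated with recombinant TGF-beta (500 pg/mL final) and measured total well GFP after 18 h.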
DT40 TDP1 CPT: qHTS for Inhibitors of human tyrosyl-DNA phosphodiesterase 1 (TDP1): qHTS in cells in presence of CPT | chicken DT40 Tdp1-/-;hTDP1 cells + 20 nM CPT, ATP luminescence, 48 h | Potency, µM (top dose mostly 46.2 µM), for inactives: top-dose activity change, negative = growth inhibition, usual class: inhibitors | actives 12% (n = 420,000); note: potency is the fitted concentration of half-maximal effect; % is set by controls: 0 for no effect and ±100 for the full control effect; nearly all actives have a fitted effect of over 55% in size
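Chicken DT40 Tdp1-/- cells complemented with human TDP1, 400 cells/well, exposed to compounds plus 20 nM camptothecin for at least 48 h at 37 C; viability read as ATP content by CellTiter-Glo luminescence.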
TDP1 inh: qHTS Assay for Inhibitors of Tyrosyl-DNA Phosphodiesterase (TDP1); Potency, µM (highest dose often 130 µM), inactives show top-dose activity change, negative = inhibition, actives largely listed as inhibitors; recombinant TDP1, AlphaScreen DNA substrate cleavage; actives 0.28% (n = 350,000); AID 485290, 2010; Tyrosyl-DNA phosphodiesterase 1 (Homo sapiens), Q9NUW8; note: potency is the fitted concentration of half-maximal effect; % is set by controls: 0 for no effect and ±100 for the full control effect; nearly all actives have a fitted effect of over 40% in size
Target sequence (Q9NUW8 whole entry, looked up): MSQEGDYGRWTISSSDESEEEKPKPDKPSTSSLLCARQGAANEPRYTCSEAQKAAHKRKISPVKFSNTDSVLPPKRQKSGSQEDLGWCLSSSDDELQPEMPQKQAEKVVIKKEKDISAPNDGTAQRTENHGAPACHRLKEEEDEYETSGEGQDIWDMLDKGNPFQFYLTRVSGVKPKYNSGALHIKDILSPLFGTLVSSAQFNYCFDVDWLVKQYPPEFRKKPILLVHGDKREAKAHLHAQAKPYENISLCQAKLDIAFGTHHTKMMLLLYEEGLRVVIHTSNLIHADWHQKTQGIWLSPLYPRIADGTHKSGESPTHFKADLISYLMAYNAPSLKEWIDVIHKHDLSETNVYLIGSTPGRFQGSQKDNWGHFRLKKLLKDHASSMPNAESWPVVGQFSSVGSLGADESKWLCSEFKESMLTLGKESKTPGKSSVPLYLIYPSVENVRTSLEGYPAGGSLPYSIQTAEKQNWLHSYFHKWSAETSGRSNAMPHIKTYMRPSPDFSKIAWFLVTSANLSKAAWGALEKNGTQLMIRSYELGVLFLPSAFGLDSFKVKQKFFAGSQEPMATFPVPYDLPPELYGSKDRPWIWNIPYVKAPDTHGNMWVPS
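Signal: AlphaScreen proximity between streptavidin donor and anti-FITC acceptor beads on intact substrate. Reaction: Tdp1 1 nM, substrate 15 nM final, 5 min RT after 15 min compound preincubation.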
IL-1B inflam inh: qHTS for Inhibitors of Inflammasome Signaling: IL-1-beta AlphaLISA Primary Screen; actives 4.7% (n = 360,000); THP-1 LPS/ATP IL-1B secretion, AlphaLISA, 16 h; stronger effect = lower value; activity change, % at 57.5 µM; in the data active = activity change below about -50%; inconclusive = mostly about -30% to -49%; note: % is set by controls: 0 for no effect and ±100 for the full control effect
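Secreted IL-1B measured by AlphaLISA bead assay after 16 h compound exposure of THP-1 cells; compounds (final up to 57.5 uM) added 1 h before LPS (250 ng/mL) and ATP (1.25 mM) stimulation; lower signal means less secretion.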
Starred values were filed as active, the others as inactive; u = inconclusive; x = no result given; ! = a repeat was not active; [ ] = dose if it differs, or a comment. The list is not random: actives were taken first. Their share in the collection is about 19%. Unless noted, calls come from the whole dose curve; as a rule, active = well fitted curve in the direction sought with a large enough effect; inconclusive = small, poorly fitted or top-dose-only effect, or another doubt; inactive = no such curve, though single readings can be large; an effect the other way counts as inactive or inconclusive.

SMILES	TDP1 cell noCPT	HepG2 tox	TGFb SMAD3 inh	DT40 TDP1 CPT	TDP1 inh	IL-1B inflam inh
CCOC(=O)c1[nH]c(C)c(C(=O)Nc2cc(OC)ccc2OC)c1C	0.56µM*	-3%	5%	0.79µM*	8%	76
CC(C)(C)[C@@H]1COC(=O)[C@@H](Cc2ccc(F)cc2)C/C=C\C[C@H](CC(=O)N(CCO)Cc2ccccc2)C(=O)N1	u	-27%	u	23µM*	2%	-19
CN(C(=O)COC(=O)c1ccccc1Nc1ccccc1)C1CCS(=O)(=O)C1 (stereo not drawn)	-13%	-20%	-24%	5%	0%	-25
COC(=O)C1=C(C)NC(C)=C(C(=O)OC)C1c1ccc2ccccc2n1	-17%	7%	-13%	-7%	-2%	9
COc1ccc(C(c2nnnn2-c2ccc3c(c2)OCCO3)N2CCN(C/C=C/c3ccccc3)CC2)cc1 (stereo not drawn)	16µM*	-15%	u	16µM*	x	u
O=C(NCc1cccnc1)c1ccc(COc2ccc(Cl)cc2)cc1	10µM*	-22%	-17%	16µM*	5%	-15
CCCCCCCCN1[C@@H](CC(=O)OCC)c2cc(F)ccc2S1(=O)=O	u	-13%	1%	u	x	33
COc1cc(NC(=O)C(Cc2ccccc2)NS(=O)(=O)c2cccs2)cc(OC)c1 (stereo not drawn)	-28%	-16%	-10%	23µM*	3%	x
Oc1ccc(Br)cc1-c1nc2cnccn2c1NC1CCCC1	u	11µM*	-28%	u	7%	-93*
Nc1nc(N)c(Cc2ccc(Cl)cc2Cl)c(N)n1	23µM*	-15%	-4%	26µM*	1%	-6
Cc1nc(NC(=O)c2ccco2)sc1-c1csc(Nc2ccc(Cl)cc2Cl)n1	15µM*	-56%	-30%	23µM*	-2%	0
COc1ccc(-c2cc(C(F)(F)F)nc(-n3nc(C(F)(F)F)cc3C)n2)cc1	13µM*	-1%	u	15µM*	-1%	x
Cc1nc2ccccn2c1P(=O)(c1ccccc1)c1ccccc1	x	x	x	x	4%	x
CC1CCC(NC(=O)COc2ccccc2C(N)=O)CC1 (stereo not drawn)	-1%	-3%	-2%	u	1%	13
N/C(=N\OC(=O)COc1ccc2ccccc2c1)c1ccccn1	-10%	-16%	13%	-1%	7%	-58*
COc1ccc(CN2CCNC(=O)C2CC(=O)NCC2CCOCC2)cc1C (stereo not drawn)	9%	1%	2%	-26%	x	103
Cc1nn(C)c(Cl)c1CN1CCCC(CO)(Cc2cccc(Cl)c2)C1 (stereo not drawn)	15µM*	0%	-16%	15µM*	0%	-4
O=C(NCCS(=O)(=O)c1ccc(Br)cc1)c1ccc(Cl)cc1	-2%	-6%	0%	-15%	2%	-7
Cc1ccc(C)c(NC(=O)COc2coc(CN3CCc4ccccc43)cc2=O)c1	12µM*	-18%	u	-84%	-4%	-18
Cc1ccc(-c2csc(NC(=O)C3CSC4(C)CCC(=O)N34)n2)cc1 (stereo not drawn)	-22%	3%	u	-8%	0%	13
COc1ccc(CN2CCC(C(=O)c3ccc(Cl)cc3)CC2)cc1	16µM*	-22%	0%	23µM*	x	-27
Cc1ccc2nc(NC(=O)c3ccco3)sc2c1	8.2µM*	-40%	u	u	3%	11
COC[C@@H](O)[C@@H](OC)[C@H](OC)[C@H](Cc1c(OC)cc(OC)cc1OC)OC	x	x	x	x	4%	x
CCCCCCCCCC[n+]1ccc(/C=C/c2c[nH]c3ccccc23)cc1	0.11µM*	16µM*	260%	0.32µM*	x	x
Cc1cc(N2CCN(c3ccccc3)CC2)nc(NCc2ccccc2)n1	16µM*	-42%	-27%	21µM*	2%	20
SMILES	TDP1 cell noCPT	HepG2 tox	TGFb SMAD3 inh	DT40 TDP1 CPT	TDP1 inh	IL-1B inflam inh
COc1ccccc1N1CCN(C(=O)Cn2ncc3ccsc3c2=O)CC1	x	-7%	3%	x	6%	x
CC(SC1=NCCS1)C(=O)Nc1nnc(-c2ccc(F)cc2)s1 (stereo not drawn)	-22%	-12%	15%	-9%	7%	-53*
O=C(CSc1nc2ccccc2nc1N1CCCCC1)N1CCN(c2ccccc2)CC1	u	-32%	-26%	21µM*	x	-21
COCCOC(=O)c1[nH]c2c(c1C)C(=O)CC(c1ccc(N(C)C)cc1)C2 (stereo not drawn)	u	1%	4%	-28%	10%	-12
COC(=O)C1=C(C(=O)OC)[C@]2([C@H]3C/C=C\CN[C@@H](Cc4ccccc4)C(=O)N3Cc3ccccc3)C=C[C@H]1O2	10µM*	-25%	u	u	x	x
CC1=NN(C(=O)COc2ccc(C)c(C)c2)C(O)(c2ccc(Cl)cc2)C1 (stereo not drawn)	15µM*	-76%	0%	13µM*	3%	-15
COc1cc(Cl)c(C)cc1NC(=O)CC1Oc2ccccc2NC1=O (stereo not drawn)	u	-35%	-14%	u	0%	x
CC(C)c1cnc2c(c1SCc1ccc([N+](=O)[O-])cc1)c(=O)n(C)c(=O)n2C	8.2µM*	7%	u	u	5%	x
COc1ccc(C)cc1N(C)C(=O)c1c2c(nc3ccccc13)C(=O)N(C1CCCCC1)C2	u	-20%	55%	u	8%	x
Cc1ccc(Cn2c(=N)n(CC(=O)c3ccc([N+](=O)[O-])cc3)c3ccccc32)cc1	2.9µM*	-25%	-22%	4.6µM*	-1%	-102*
O=C(Nc1cc(-c2ccccc2)[nH]n1)c1ccccc1	u	-5%	-21%	-3%	x	-54*
COc1ccc(C=C2C(=O)OC(C)(C)OC2=O)cc1OC	-10%	0%	7%	-1%	-6%	-1
COc1ccc(C)cc1NC(=O)C(=O)NCCc1sc(-c2ccc(Cl)cc2)nc1C	-27%	9%	7%	-9%	1%	x
CCc1ccc(Nc2ncnc3c2cnn3-c2cc(Cl)ccc2C)cc1	-81%	-23%	14%	u	3%	x
CCOC(=O)C1(CCOc2ccccc2)CCN(Cc2cccc(OC)c2)CC1	15µM*	-25%	u	23µM*	x	-8
